# PubChem BioAssay
# Where a name gives a salt, the structure may show the parent alone. Records with an inconclusive call do not appear. For part of these data: Potency and affinity values are given separately. The source made the active and inactive calls.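 The calls were made as follows, unless noted: active = luciferase signal above three times the same-plate solvent-only control wells; inactive = the rest.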 Peptide text beside a SMILES is read from it. * marks the point of attachment. Tfa = O=C(C(F)(F)F)*
# Legend:
# [1] = target: Mitogen-activated protein kinase 7 (Homo sapiens) (UniProt Q13164); test: Gal4-ERK5 driven luciferase induction – cell-based, HTS, primary screen (AID 1508626); settings: HeLa Gal4-ERK5 transactivation, 18 h, at 5 µM, stronger effect = higher value;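 also: luciferase driven by Gal4-ERK5 fusion binding five Gal4 sites before minimal TATA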
# Sequence of Mitogen-activated protein kinase 7 (Homo sapiens) (Q13164 whole entry, looked up, the tested form may be a part): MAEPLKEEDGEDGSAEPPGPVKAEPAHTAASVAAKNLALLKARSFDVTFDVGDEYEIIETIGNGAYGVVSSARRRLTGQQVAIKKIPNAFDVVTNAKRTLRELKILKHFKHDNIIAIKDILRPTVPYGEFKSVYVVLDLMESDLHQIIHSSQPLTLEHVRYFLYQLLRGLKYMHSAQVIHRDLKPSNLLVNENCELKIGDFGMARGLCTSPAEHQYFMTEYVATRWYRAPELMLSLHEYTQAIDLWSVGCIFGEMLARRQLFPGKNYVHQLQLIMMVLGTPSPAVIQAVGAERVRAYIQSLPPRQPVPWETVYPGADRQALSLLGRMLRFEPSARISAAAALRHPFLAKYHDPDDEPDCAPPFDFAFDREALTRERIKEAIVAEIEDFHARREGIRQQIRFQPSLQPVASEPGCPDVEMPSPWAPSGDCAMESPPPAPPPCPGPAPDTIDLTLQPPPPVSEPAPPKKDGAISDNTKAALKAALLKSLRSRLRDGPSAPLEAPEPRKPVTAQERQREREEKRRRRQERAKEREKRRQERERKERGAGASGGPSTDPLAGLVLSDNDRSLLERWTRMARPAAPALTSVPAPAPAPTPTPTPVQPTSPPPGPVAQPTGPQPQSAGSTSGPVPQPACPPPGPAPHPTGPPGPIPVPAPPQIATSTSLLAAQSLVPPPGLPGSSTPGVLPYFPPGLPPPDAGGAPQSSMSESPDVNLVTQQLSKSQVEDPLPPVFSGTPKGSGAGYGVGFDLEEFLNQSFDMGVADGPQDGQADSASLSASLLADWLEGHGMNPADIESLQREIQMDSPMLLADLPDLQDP
# [2] = blockers of polyQ-driven CASP3 activation – cell-based (AID 1583); settings: polyglutamine-induced caspase-3 activation, cell assay; stronger effect = higher value;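 tested at 10 µM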
# [3] = yeast 75Q aggregation reduction – 75Q-TubU reporter (AID 1593); settings: Yeast 75Q polyglutamine aggregation reporter
# [4] = restoration of touch response, mutant HTT neurons – whole organism, C. elegans mechanosensory neurons, N-terminal huntingtin (AID 1599); settings: C. elegans polyQ-huntingtin mechanosensory neurons, stronger effect = higher value
# [5] = blockers of cytochrome c efflux from mitochondria – biochemical, purified mitochondria (AID 1603); settings: stronger effect = lower value;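 also: mouse liver mitochondria challenged with calcium chloride; signal normalized to the plate average as 100%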
# [6] = polyglutamine aggregate formation blockers (AID 1604); settings: polyglutamine-induced protein aggregation inhibition assay; stronger effect = higher value; tested at 2.5 µM
# [7] = glutamate transport activators, MN-1 cells, MN-1 cell line (AID 1612); settings: MN-1 motor neuron cells, stronger effect = higher value;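 also: tested at 1 µM final; 0% = mean of DMSO vehicle wells on each plate; positive means more glutamate uptake than control and negative means less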
# [8] = GFP-Q80 aggregate reduction, neuronal-like cells, cell-based, NGF-treated PC12, GFPQ80 (AID 1614); settings: PC12 NGF-treated GFP-polyQ80 inclusion reduction;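 also: lower means fewer inclusions and 0 means no inclusions at all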
# [9] = 75Q-TubH aggregate inhibition, S. cerevisiae, yeast (AID 1616); settings: S. cerevisiae 75Q-TubH polyglutamine aggregation suppression; stronger effect = higher value
# [10] = P. berghei load reduction in hepatocytes – cell-based, HepG2, luciferase luminescence, HepG2 viability, primary screen (AID 624349; in the data active = parasite load remaining mostly below about 12%, no sharp cut-off; inactive = mostly above about 10%;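 also: 100% = mean of DMSO negative control wells on the same plate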); settings: P. berghei liver stage in HepG2, luciferase luminescence, concentration not given here; parasite load remaining: stronger effect = lower value; viability: measured here: HepG2 viability without parasites
# [11] = blockers of MitoPT in mitochondria (AID 1580; call rule not given here); settings: isolated mitochondria, permeability transition inhibition
# [12] = rescue of PC12 cells from polyQ htt toxicity – LDH release (AID 1610); settings: PC12 mutant huntingtin toxicity, final LDH at 4 uM, stronger effect = lower value
smiles,measurement,setting,value
O=c1c2cc(O)c(O)cc2oc2cc(O)c([C@@H]3O[C@H](CO)[C@@H](O)[C@H](O)[C@H]3O)c(O)c12,luciferase signal,[1],48 AU (inactive)
CC(=O)Oc1cc(C)c2c(c1C=O)Oc1c(c(C)c(OC(C)=O)c3c1C(OC(C)=O)OC3=O)OC2=O (configuration not stated),luciferase signal,[1],172 AU (inactive)
COC(=O)C[C@H]1C(C)(C)C(=O)[C@@H]2CC3=C4CC(=O)O[C@@H](c5ccoc5)[C@]4(C)CC[C@@H]3[C@@]1(C)C2=O,luciferase signal,[1],32 AU (inactive)
Nc1ncnc2c1ncn2[C@H]1C[C@H](O)[C@@H](CO)O1,luciferase signal,[1],136 AU (inactive)
C/C1=C\CC(C)(C)/C=C/CC2(C)OC2CC1 (configuration not stated),luciferase signal,[1],64 AU (inactive)
C[C@H](CCC(=O)O)[C@H]1CC[C@H]2[C@@H]3CC[C@@H]4C[C@H](O)CC[C@]4(C)[C@H]3C=C[C@]12C,luciferase signal,[1],16 AU (inactive)
CC[C@H](C)[C@H](N)C(=O)N1CCC[C@H]1C(=O)N[C@H](C(=O)O)[C@@H](C)CC,luciferase signal,[1],120 AU (inactive)
CC(C)CCC[C@@H](C)[C@H]1CC[C@H]2[C@@H]3CC(=O)[C@H]4C[C@@H](O)CC[C@]4(C)[C@H]3CC[C@]12C,luciferase signal,[1],216 AU (active)
N[C@@H](C=O)[C@@H](O[C@@H]1O[C@H](C(=O)O)[C@@H](O)[C@H](O)[C@H]1O)[C@@H](O)[C@H](O)CO,luciferase signal,[1],20 AU (inactive)
CC[C@H](CC[C@@H](C)[C@H]1CC[C@H]2[C@@H]3CC[C@H]4C[C@@H](O)CC[C@]4(C)[C@H]3CC[C@]12C)C(C)C,luciferase signal,[1],12 AU (inactive)
CO/N=C(/C(=O)N[C@@H]1C(=O)N2C(C(=O)OC(C)OC(C)=O)=C(COC(N)=O)CS[C@H]12)c1ccco1 (some centres not stated),luciferase signal,[1],120 AU (inactive)
CCCCC/C=C/CCC(=O)N[C@H]1[C@H](Oc2c3cc4cc2Oc2ccc(cc2Cl)[C@@H](O[C@@H]2O[C@H](CO)[C@@H](O)[C@H](O)[C@H]2NC(C)=O)[C@@H]2NC(=O)[C@H](NC(=O)[C@@H]4NC(=O)[C@H]4NC(=O)C(Cc5ccc(c(Cl)c5)O3)NC(=O)[C@@H](N)c3ccc(O)c(c3)Oc3cc(O)cc4c3)c3ccc(O)c(c3)-c3c(OC4O[C@H](CO)[C@@H](O)[C@H](O)[C@@H]4O)cc(O)cc3[C@@H](C(=O)O)NC2=O)O[C@H](CO)[C@@H](O)[C@@H]1O (some centres not stated),luciferase signal,[1],52 AU (inactive)
CC(C)C(NC(=O)C(Cc1ccc(O)cc1)NC(=O)C(NC(=O)C(F)(F)F)C(C)C)C(=O)O (stereo not drawn) (Tfa-Val-Tyr-Val-OH; configuration not given here),luciferase signal,[1],64 AU (inactive)
O=c1c(O)c(-c2ccc(O)c(O)c2)oc2c(O[C@@H]3O[C@H](CO)[C@@H](O)[C@H](O)[C@H]3O)c(O)cc(O)c12,luciferase signal,[1],36 AU (inactive)
COc1ccc(-c2cc(=O)c3c(O)c(OC)c(OC)c(OC)c3o2)cc1,luciferase signal,[1],120 AU (inactive)
CC1=C2[C@@H]([C@H](C)CC[C@H]2/C=C(\C)C(=O)O)[C@H](O)C1,luciferase signal,[1],24 AU (inactive)
COC(=O)C[C@H]1C(C)(C)C(=O)[C@@H]2CC3C4=CC(=O)O[C@@H](c5ccoc5)[C@]4(C)CCC3[C@@]1(C)C2=O (some centres not stated),luciferase signal,[1],24 AU (inactive)
CC(C)=CCC/C(C)=C/CC/C(C)=C/CC/C(C)=C/CO,luciferase signal,[1],0 AU (inactive)
COc1ccc(-c2coc3cc(OC(C)=O)cc(OC(C)=O)c3c2=O)cc1,luciferase signal,[1],80 AU (inactive)
COc1cc(-c2cc(=O)c3c(O)c(OC)c(OC)c(OC)c3o2)cc(OC)c1OC,luciferase signal,[1],40 AU (inactive)
CC(C)(O)[C@H]1CC[C@]2(C)[C@H]3CC[C@@H]4[C@@]5(C)CCCC(C)(C)[C@@H]5[C@@H](O)C[C@@]4(C)[C@]3(C)CC[C@@H]12,luciferase signal,[1],84 AU (inactive)
CC(=O)[C@H]1CC[C@H]2[C@@H]3CCC4=CC(=O)CC[C@]4(C)[C@H]3C(OC(=O)CCC(=O)O)C[C@]12C (some centres not stated),luciferase signal,[1],60 AU (inactive)
CC(C)c1c(O)ccc2c1CCC1[C@@](C)(CO)CCC[C@]21C (some centres not stated),luciferase signal,[1],112 AU (inactive)
CC(=O)O[C@H]1CC[C@]2(C)[C@H]3CC=C4[C@@H]5CC(C)(C)CC[C@]5(C)CC[C@@]4(C)[C@]3(C)CC[C@H]2C1(C)C,luciferase signal,[1],64 AU (inactive)
CC1(C)O[C@H]2[C@H](O)C[C@](O)(C(N)=O)C[C@H]2O1,luciferase signal,[1],20 AU (inactive)
NCCCCC(N)C(=O)NCC(=O)NC(Cc1cnc[nH]1)C(=O)NC(CCCCN)C(=O)O (configuration not stated) (H-KGHK-OH; configuration not given here),inhibition,[2],-1.51%
same,score,[3],2.04
same,rescue above control,[4],2.83
same,cytochrome c release ratio,[5],0.86
same,inhibition of aggregation,[6],36%
same,glutamate uptake change,[7],18.4%
same,inclusion score,[8],2
same,aggregation suppression score,[9],1.42
C[C@@H]1CC[C@@]2(OC1)O[C@H]1C[C@H]3[C@@H]4CC[C@@H]5C[C@@H](O)CC[C@]5(C)[C@H]4CC[C@]3(C)[C@H]1[C@@H]2C,luciferase signal,[1],20 AU (inactive)
CC1=CC(=O)CC(C)(C)C1(O)/C=C/C(C)=C\C(=O)O (configuration not stated),parasite load remaining,[10],91.5% (inactive)
same,viability,[10],73.1%
same,luciferase signal,[1],48 AU (inactive)
O=S(=O)([O][Al])OC[C@H]1O[C@@](COS(=O)(=O)[O][Al])(O[C@H]2O[C@H](COS(=O)(=O)[O][Al])[C@@H](OS(=O)(=O)[O][Al])[C@H](OS(=O)(=O)[O][Al])[C@H]2OS(=O)(=O)[O][Al])[C@@H](OS(=O)(=O)[O][Al])[C@@H]1OS(=O)(=O)[O][Al],luciferase signal,[1],84 AU (inactive)
CNS(=O)(=O)c1ccc(NC(=O)c2ccccc2C(=O)O)cc1,luciferase signal,[1],28 AU (inactive)
CC[C@@H](C(=O)C(C)[C@@H](O)[C@H](C)CCc1ccc(C)c(O)c1C(=O)O)C1OC(CC)(C2CC[C@](O)(CC)[C@H](C)O2)C[C@@H]1C (some centres not stated),EC50,[11],100 nM (active)
same,inhibition,[2],75.5%
same,score,[3],1
same,rescue above control,[4],0
same,cytochrome c release ratio,[5],1
same,inhibition of aggregation,[6],74%
same,glutamate uptake change,[7],-67.2%
same,aggregation suppression score,[9],0.948
same,parasite load remaining,[10],-0.43% (inactive)
same,viability,[10],84.4%
COc1cc2c(cc1OC)C1Cc3ccc(OC)c(OC)c3CN1CC2 (configuration not stated),luciferase signal,[1],52 AU (inactive)
CC(NC(=O)C(NC(=O)OCc1ccccc1)C(C)C)C(=O)NC(CC(=O)O)C(=O)OC(F)F (configuration not stated),inhibition,[2],59.7%
same,score,[3],1.09
same,rescue above control,[4],-1.19
same,cytochrome c release ratio,[5],0.97
same,inhibition of aggregation,[6],0.68%
same,normalised LDH release,[12],0.83
same,glutamate uptake change,[7],2.37%
same,inclusion score,[8],2
same,aggregation suppression score,[9],1.2
CC1C(=O)OC2CC34C5CC(C(C)(C)C)C36C(OC(=O)C6O)OC4(C(=O)O5)C21O (configuration not stated),luciferase signal,[1],36 AU (inactive)
CC(=O)N[C@@H](Cc1c[nH]c2ccccc12)C(N)=O,inhibition,[2],11.7%
same,score,[3],1.31
same,rescue above control,[4],23.8
same,cytochrome c release ratio,[5],0.46
same,inhibition of aggregation,[6],60.3%
same,glutamate uptake change,[7],-9.38%
same,aggregation suppression score,[9],1.53
same,parasite load remaining,[10],142% (inactive)
same,viability,[10],71.9%
same,luciferase signal,[1],80 AU (inactive)
CC(=O)OCC(=O)[C@H]1CC[C@H]2[C@@H]3CC=C4C[C@@H](O)CC[C@]4(C)[C@H]3CC[C@]12C,luciferase signal,[1],256 AU (active)
C[C@]12CCC3c4ccc(OC(=O)CCC(=O)O)cc4CCC3C1CCC2=O (some centres not stated),inhibition,[2],21.8%
same,score,[3],1.66
same,rescue above control,[4],8.92
same,cytochrome c release ratio,[5],0.83
same,inhibition of aggregation,[6],33.3%
same,glutamate uptake change,[7],-14.3%
same,inclusion score,[8],2
same,aggregation suppression score,[9],0.711
CO[C@H]1O[C@H](CO)C(O[C@@H]2OC(C(=O)O)[C@@H](O[C@H]3O[C@H](COS(=O)(=O)O)C(O[C@@H]4OC(C(=O)O)[C@@H](O[C@H]5O[C@H](CO)C(O[C@@H]6OC(C(=O)O)[C@@H](O[C@H]7O[C@H](COS(=O)(=O)O)C(O[C@@H]8OC(C(=O)O)=C[C@H](O)C8OS(=O)(=O)O)[C@H](O)[C@H]7NC(C)=O)[C@H](O)[C@H]6O)[C@H](O)[C@H]5NC(C)=O)[C@H](O)[C@H]4O)[C@H](O)[C@H]3NC(C)=O)[C@H](O)[C@H]2O)[C@H](O)[C@H]1NC(C)=O (some centres not stated),luciferase signal,[1],100 AU (inactive)
CC[C@H](/C=C/[C@@H](C)[C@H]1CC[C@H]2[C@@H]3CCC4=CC(=O)CC[C@]4(C)[C@H]3CC[C@]12C)C(C)C,luciferase signal,[1],56 AU (inactive)
CC(C)CCC[C@@H](C)[C@H]1CC[C@H]2[C@@H]3C=CC4=CC(=O)CC[C@]4(C)[C@H]3CC[C@]12C,luciferase signal,[1],44 AU (inactive)
O=c1c(O)c(-c2ccccc2)oc2cccc(O)c12,luciferase signal,[1],60 AU (inactive)
CC(C)=CCC[C@@H](C)[C@@H]1CC[C@]2(C)C3=C(CC[C@@]12C)[C@@]1(C)CC[C@H](O)C(C)(C)[C@@H]1CC3,luciferase signal,[1],68 AU (inactive)
CC(=O)O[C@H]1CC[C@@]2(C)[C@@H](CC[C@@H]3[C@@H]2CC(=O)[C@]2(C)[C@@H]4[C@H](C[C@@H]32)O[C@]2(CC[C@@H](C)CO2)[C@H]4C)C1,luciferase signal,[1],56 AU (inactive)
COC(=O)C[C@H]1C(C)(C)C(=O)[C@@H]2CC3=C(CC[C@]4(C)C3=CC(=O)O[C@H]4c3ccoc3)[C@@]1(C)C2=O,luciferase signal,[1],24 AU (inactive)
CCCCC(=O)OC1(C(=O)CO)C(C)CC2C3CCC4=CC(=O)C=CC4(C)[C@@]3(F)[C@@H](O)CC21C (some centres not stated),inhibition,[2],9.05%
same,score,[3],-0.8
same,rescue above control,[4],-0.98
same,cytochrome c release ratio,[5],1.65
same,inhibition of aggregation,[6],82%
same,normalised LDH release,[12],0.899
same,glutamate uptake change,[7],9.55%
same,aggregation suppression score,[9],1.32
CCC[C@@H]1C[C@@H](C(=O)NC(C(C)Cl)C2O[C@H](SC)[C@H](O)[C@@H](O)[C@H]2O)N(C)C1 (some centres not stated),inhibition,[2],0.38%
same,score,[3],1.1
same,rescue above control,[4],-7.48
same,cytochrome c release ratio,[5],1.11
same,inhibition of aggregation,[6],60.6%
same,glutamate uptake change,[7],-13%
same,inclusion score,[8],2
same,aggregation suppression score,[9],1.42
